Shown are actives, neighbours in structure and some others; about 8% of the full set was active somewhere.
HT1080NT lethal: qHTS for induction of synthetic lethality in tumor cells producing 2HG: qHTS for the HT-1080-NT fibrosarcoma cell line; HT-1080-NT fibrosarcoma viability, CellTiter-Glo ATP luminescence, 48 h; Potency, µM (top dose mostly 46.1 µM), for the others: at the highest dose activity, negative = less viability, hits mostly cytotoxic; 1.6% of 360,000 active; AID 686970, 2013;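 note: NT is the 2HG producing partner of a matched IDH1 knockdown line; 0% = DMSO-treated cells and -100% = media-only wells without cells; nearly all actives have a fitted effect of over 55% in size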
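Fibrosarcoma NT cells, 750 per well in 5% FBS RPMI, were exposed to compound for 48 hours. Viability: CellTiter-Glo luminescence.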
MCF10A rerep: A quantitative high throughput screen for small molecules that induce DNA re-replication in MCF 10a normal breast cells | MCF 10A DNA re-replication, Hoechst nuclear intensity, 48 h | Potency, µM (doses to about 46.1 µM), without a hit: top-dose activity, positive = re-replication, usual class: activators | 2.9% of 350,000 active | AID 624296, 2012; note: % of control where 0% means no effect; nearly all actives have a fitted effect of over 50% in size
KB-3-1 cytotox: qHTS assay for MDR1-selective chemotherapeutics: Primary screen using the parental adenocarcinoma cell KB-3-1; KB-3-1 viability, CellTiter-Glo ATP luminescence, 72 h; Potency, µM (titrated, usually from 46.1 µM), actives largely listed as cytotoxic; 1.4% of 400,000 active; AID 1347075, 2019; note: % is set by controls: 0 for no effect and ±100 for the full control effect; nearly all actives have a fitted effect of over 60% in size
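Cytotoxicity measured as CellTiter-Glo luminescence after 72 h at 37 C. Compound titrations were pinned onto drug-naive KB-3-1 parental adenocarcinoma cells grown in DMEM with 10% FBS, and normalized data fitted to concentration-response curves.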
HT1080 IDH1KD tx: qHTS for induction of synthetic lethality in tumor cells producing 2HG: qHTS for the HT-1080-IDH1KD cell line. HT-1080 IDH1 knockdown viability, ATP luminescence, 48 h. Potency, µM (doses to about 46.1 µM), for the others: at the top dose activity, negative = toxicity, most hits filed as cytotoxic. 2% of 360,000 active;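 note: 0% = DMSO wells and -100% = cell-free medium wells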
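Viability of IDH1-knockdown HT-1080 fibrosarcoma cells was assessed by CellTiter-Glo after 48 h at 37 °C with titrated compound; concentration-effect curves were classified by fit quality and response size.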
SW480 rerep: A quantitative high throughput screen for small molecules that induce DNA re-replication in SW480 colon adenocarcinoma cells; SW480 DNA re-replication, Hoechst DNA content imaging, 48 h; Potency, µM (highest dose often 46.1 µM), for inactives: top-dose re-replication activation, most hits filed as activators; 1.8% of 340,000 active; note: % of control where 0% means no effect; nearly all actives have a fitted effect of over 55% in size
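Image-based DNA-content assay: after two days of treatment, nuclei were labelled with the DNA dye Hoechst and imaged, and hits were compounds raising the count of nuclei showing high fluorescence intensity.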
KB-V1 MDR tox: qHTS assay for MDR1-selective chemotherapeutics: Primary screen using the drug-selected MDR subline cells KB-V1; AID 1347076, 2019; 3.4% of 400,000 active; Potency, µM (titrated, usually from 46.1 µM), actives largely listed as cytotoxic; KB-V1 MDR cells viability, CellTiter-Glo, 72 h; note: % is set by controls: 0 for no effect and ±100 for the full control effect; nearly all actives have a fitted effect of over 60% in size
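KB-V1 MDR subline cells in DMEM (phenol-red free, 10% FBS) exposed to compounds in qHTS concentration series for 72 h at 37 degrees C. Viability read by CellTiter-Glo luminescence; concentration-effect curves fitted after normalization and correction.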
Active calls of the source: *; i = inactive; ? = inconclusive; . = no result given. Calls come from the whole dose curve; as a rule, active = well fitted curve in the direction sought with a large enough effect; inconclusive = small, poorly fitted or top-dose-only effect, or another doubt; inactive = no such curve, though single readings can be large; an effect the other way counts as inactive or inconclusive. Potency is the fitted concentration of half-maximal effect.

SMILES	HT1080NT lethal	MCF10A rerep	KB-3-1 cytotox	HT1080 IDH1KD tx	SW480 rerep	KB-V1 MDR tox
CCc1cc(-c2[nH]ncc2-c2ccc3c(c2)OCO3)c(O)cc1O	?	-14.0%	i	?	9.4%	9.2µM*
COCCNc1nc(-c2ccccc2CO)c2sc(-c3ccccc3)cc2n1	?	.	5.8µM*	0.92µM*	.	20.6µM*
Cc1c(C(=O)NCC2COc3ccccc3O2)oc2ccc(S(=O)(=O)N3CCOCC3)cc12 (stereo not given)	10.1%	?	?	8.9%	0.3%	2.31µM*
CCc1ccc(N(C(=O)c2snc(C(N)=O)c2N)C(C(=O)NCC2CCCO2)c2cccs2)cc1 (stereo not given)	-2.0%	18.4µM*	i	-25.2%	?	i
CCOc1ccccc1N1CCN(C(=O)c2cccc(S(=O)(=O)N3CCOCC3)c2)CC1	-0.5%	2.0%	?	-3.6%	-3.5%	23.1µM*
O=C(Nc1ncccn1)c1cc([N+](=O)[O-])cc([N+](=O)[O-])c1	12.1%	?	i	20.7%	-7.4%	i
Cc1cc(/C=C(\C#N)c2nc3ccccc3[nH]2)c(C)n1C	6.8%	8.5%	?	-0.2%	?	5.17µM*
COc1ccc(OC)c(/C=C/c2sc3ccccc3[n+]2C)c1	.	.	?	.	.	i
COC(=O)c1cn(NC(=O)c2cc([N+](=O)[O-])ccc2F)c(=O)c2ccccc12	?	4.61µM*	?	9.2µM*	?	11.6µM*
O=C(Nc1nc2c(s1)CN(Cc1ccccc1)CC2)c1cccc(S(=O)(=O)N2CCc3ccccc32)c1	-0.8%	10.3µM*	?	-21.7%	16.4µM*	6.51µM*
Cc1ccc(C)c(CN2CCCN(CC(=O)Nc3ccc(C)c(C)c3)S2(=O)=O)c1	.	.	i	.	.	i
CCOC(=O)Nc1cc(=O)c2ccccc2o1	8.91µM*	?	?	?	?	?
C=C1C(=O)OC2C=C(CO)C3OC3C3OC3(C)CC(OC(=O)/C(=C/C)COC(C)=O)C12 (stereo not given)	-24.1%	2.06µM*	?	5.17µM*	0.82µM*	i
Cc1cc(C)cc(-n2nnc(C(=O)NCc3ccc4c(c3)OCO4)c2N)c1	8.4%	?	i	4.7%	-4.9%	8.2µM*
O=C(c1nn(Cc2ccccc2)c(=O)c2ccccc12)N1CCc2ccccc2C1	3.6%	4.7%	i	-1.0%	0.2%	?
CCOC(=O)/C(=N\Nc1cccc(C(F)(F)F)c1)N1CCOCC1	0.4%	-10.8%	i	-2.0%	-86.7%	i
Cc1c(NC(=O)Nc2ccc(Cl)c(C(F)(F)F)c2)c(=O)n(-c2ccccc2)n1C	.	.	i	.	.	i
CCOc1ccc(Br)cc1C1=CC(=O)C[C@H](c2ccc(OC)cc2)C1	?	2.91µM*	5.8µM*	5.8µM*	7.31µM*	16.4µM*
COc1cccc(C(=O)Nc2ccccc2-c2nc(-c3ccc(C)cc3)no2)c1	.	.	i	.	.	i
COc1cc2cc(C)c3nnc(SCC(=O)Nc4cc(C)on4)n3c2cc1OC	6.1%	-1.0%	i	0.5%	-15.8%	i
C=CCNC(=O)/C(=C\c1ccc2c(c1)OCO2)NC(=O)c1ccc(Br)cc1	-7.7%	-4.7%	i	-2.9%	-84.9%	23.1µM*
CCN(CC1COc2ccccc2O1)C(=O)CN1C(=O)NC(C)(c2ccc(C)cc2)C1=O (stereo not given)	7.0%	3.7%	i	-2.6%	-1.0%	?
NNC(=O)c1ccc2nc(-c3ccc(Br)cc3)cn2c1	18.4µM*	7.9%	i	?	?	i
COc1ccccc1-c1cc(C(=O)Nc2cc(C)nn2-c2ccccc2)no1	?	1.3µM*	5.17µM*	3.16µM*	21.0%	6.51µM*
O=C(N/N=C/c1ccc([N+](=O)[O-])o1)c1ccncc1	?	152.6%	i	18.4µM*	1.9%	i
SMILES	HT1080NT lethal	MCF10A rerep	KB-3-1 cytotox	HT1080 IDH1KD tx	SW480 rerep	KB-V1 MDR tox
CSc1ncc(CNc2cc([N+](=O)[O-])ccc2C)c(N)n1	.	1.6%	i	.	-8.1%	i
COC(CNC(=O)c1ccc(N2CCc3ccccc32)c([N+](=O)[O-])c1)OC	6.3%	?	?	3.0%	-3.5%	14.6µM*
CCOC(=O)c1sc(NC(=O)Nc2ccccc2Cl)cc1C	-10.9%	?	?	-6.5%	0.3%	20.6µM*
CC(=O)Nc1ccc(Nc2cc(C)nc3c(-c4ccccc4)c(C)nn23)cc1	-8.3%	-6.8%	i	-21.9%	-7.5%	i
Cc1ccccc1-n1nc2c(c1NC(=O)C1CCCC1)CS(=O)(=O)C2	10.7%	18.4µM*	i	6.7%	-0.5%	i
CC1Cc2c([nH]c(=O)n(-c3ccccc3)c2=O)O1 (stereo not given)	-0.3%	0.0%	i	5.0%	-9.0%	i
COc1ccc(/C=N/N(Cc2ccccc2)c2ccccc2)cc1O	14.6µM*	?	i	23.1µM*	2.1%	?
Cc1onc(-c2ccccc2Cl)c1C(=O)OCc1cnc(Cl)s1	-4.0%	23.1µM*	i	-3.8%	3.9%	?
COc1ccc(C(=O)N2CCN(c3cccc(Cl)c3)CC2)cc1S(=O)(=O)NC1CC1	?	23.1µM*	?	?	23.7%	i
COc1ccc2c(c1)sc1nc(-c3ccccc3)cn12	2.59µM*	?	2.31µM*	4.61µM*	?	?
COc1ccccc1C1c2ccc3ccccc3c2Oc2ncn(CCCO)c(=N)c21 (stereo not given)	20.6µM*	?	i	23.1µM*	130.4%	i
Nc1cc2c(cc1C(=O)c1ccccc1F)OCCO2	1.8%	7.8%	i	5.1%	-8.2%	i
NC(Cc1ccc(F)cc1)c1csc(Nc2ccc(S(N)(=O)=O)cc2)n1 (stereo not given)	?	.	i	-20.0%	.	i
CNC(=O)c1ccsc1NC(=O)c1ccc(S(=O)(=O)N2CCCc3ccccc32)cc1	-14.2%	22.9%	8.2µM*	-3.2%	9.4%	?
CN1CCN(c2ccc([N+](=O)[O-])cc2C(=O)c2ccccc2)CC1	-2.6%	1.6%	?	-13.3%	?	?
